# Records with an inconclusive call do not appear. Activity calls are given as the source filed them. Unless noted, the call rests on the fitted dose curve; in most records, active means well fitted curve in the direction sought with a large enough effect; inconclusive means small, poorly fitted or top-dose-only effect, or another doubt; inactive means no such curve, though single readings can be large; an effect the other way counts as inactive or inconclusive.
# What was measured:
# [1] = qHTS profiling of the MIPE4 collection as inhibitors of Plasmodium falciparum (3D7) proliferation (AID 743344; call rule not given here;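 further: scaled between DMSO vehicle wells and 0.29 µM artemisinin as full inhibition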); details: P. falciparum 3D7 in erythrocytes, SYBR Green DNA fluorescence, 72 h; at 28.5 µM unless noted
# In short: (§1)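 Parasite DNA was quantified by SYBR Green I fluorescence (ex 485, em 535 nm) after overnight lysis in saponin/Triton buffer at room temperature. Cultures at 0.3% parasitemia and 2.5% hematocrit were first exposed to compound for 72 h at 37 C; signals were normalised to artemisinin (0.29 uM) and vehicle wells.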
# [2] = qHTS profiling of the MIPE4 collection as inhibitors of Plasmodium falciparum (DD2) proliferation (AID 743345; call rule not given here); details: P. falciparum Dd2 in erythrocytes, SYBR Green DNA, 72 h; at 28.5 µM unless noted
# In short: as §1
# [3] = qHTS profiling of the MIPE4 collection as inhibitors of Plasmodium falciparum (HB3) proliferation (AID 743347; call rule not given here;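 further: plate controls were DMSO vehicle wells for no effect and artemisinin wells for full effect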); details: P. falciparum HB3 in erythrocytes, SYBR Green DNA, 72 h; at 28.5 µM unless noted
# In short: as §1
# [4] = High-throughput drug toxicity screening in the BPDCN cell line Gen2.2 (AID 1224824; call rule not given here;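 further: cells exposed to compounds for 48 h before reading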); details: Gen2.2 BPDCN cells; at 45.8 µM (top of the series) unless noted
# In short: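 CellTiter-Glo luminescence after 48 h compound exposure of Gen2.2 cells; percent activity set with DMSO as 100% and bortezomib (9.2 uM final) as 0%. Cells seeded at 500 per well, RPMI + 10% FBS, 37 °C.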
# [5] = qHTS assay for measurement of the activity of small molecule inhibitors on Zika virus induced Caspase-3 activity in human iPSC derived neural progenitor cells (hNPCs) (AID 1224857); further: % of control where 0% means no effect; nearly all actives have a fitted effect of over 65% in size
# In short: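 Quantitative HTS format: human iPSC neural progenitors, 1 h compound pretreatment, ZIKV 2 FFU/cell for 6 h at 37 C. Percent inhibition derived from luminescent caspase-3/7 signal between uninfected and infected controls.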
# [6] = qHTS profiling of the MIPE4 collection as inhibitors of Plasmodium falciparum (DD2) proliferation (Rep 2) (AID 743346; call rule not given here); details: P. falciparum Dd2 in erythrocytes, SYBR Green DNA, 72 h; at 28.5 µM unless noted
# In short: as §1
# [7] = qHTS profiling for inhibitors of Plasmodium falciparum (3D7) proliferation (AID 743322; call rule not given here;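 further: infected erythrocytes exposed to compound for 72 h before lysis; 100% = DMSO vehicle wells and 0% = 0.29 µM artemisinin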); details: P. falciparum 3D7 proliferation; at 28.7 µM (top of the series)
# In short: as §1
# [8] = qHTS profiling for inhibitors of Plasmodium falciparum (DD2) proliferation (AID 743323; call rule not given here); details: lower = more inhibition; at 28.7 µM (top of the series)
# In short: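 1536-well qHTS; infected RBCs 0.3% parasitemia/2.5% Hct final; cpd 72 h 37 C 5% CO2; lysis buffer + SYBR Green I, o/n RT dark; FI 485/535; norm. to 0.29 uM artemisinin and DMSO, plate-stack corrected.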
# [9] = qHTS profiling for inhibitors of Plasmodium falciparum (HB3) proliferation (AID 743324); details: Plasmodium falciparum HB3 blood-stage proliferation; at 28.7 µM (top of the series);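 further: 100% = DMSO vehicle wells and 0% = artemisinin-treated control wells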
# In short: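 SYBR Green fluorescence (485 ex/535 em) of lysed cultures, incubated overnight at room temperature in the dark, quantifies parasite DNA. Infected erythrocytes at 0.3% parasitemia and 2.5% hematocrit were exposed 72 h; values normalized to DMSO and 0.29 uM artemisinin controls.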
smiles,measurement,setting,value
COc1ccc(-c2nc(N3CCOCC3)c3sc(CN(C)c4ncc(C(=O)NO)cn4)cc3n2)cn1,"parasite growth, % of DMSO control",[1],5.2%
same,"parasite growth remaining, % of DMSO control (lower = more inhibition)",[2],6.7%
same,"growth, % of control",[3],2.4%
same,"cell viability, % of control (lower = more cytotoxic)",[4],8.39%
same,Potency,[5],inactive
COCCOc1nc(-c2ccc(Cl)c(Cl)c2)n(-c2ccc(NC(=O)CCl)cc2)n1,"parasite growth, % of DMSO control",[1],20.8%
same,"parasite growth remaining, % of DMSO control (lower = more inhibition)",[2],64%
same,"parasite growth, % of control (lower = inhibition)",[6],31.7%
same,"growth, % of control",[3],30.2%
same,"cell viability, % of control (lower = more cytotoxic)",[4],114%
same,Potency,[5],inactive
Cc1ccc(/C=N/NC(=O)c2ccccc2Oc2ccccc2)o1,"parasite growth, % of DMSO control",[1],82.9%
same,"parasite growth remaining, % of DMSO control (lower = more inhibition)",[2],103%
same,"growth, % of control",[3],92%
same,"cell viability, % of control (lower = more cytotoxic)",[4],76%
same,Potency,[5],inactive
c1cc(-c2sc(-c3ccncc3)c(-c3ccncc3)c2-c2ccncc2)ccn1,"parasite growth, % of DMSO control",[1],8.84%
same,"parasite growth remaining, % of DMSO control (lower = more inhibition)",[2],81.7%
same,"parasite growth, % of control (lower = inhibition)",[6],19.1%
same,"growth, % of control",[3],3.72%
same,"cell viability, % of control (lower = more cytotoxic)",[4],64.5%
same,Potency,[5],inactive
CN(C)c1cc(NC(=O)CNC(C)(C)C)c(O)c2c1C[C@@H]1C[C@H]3[C@H](N(C)C)C(=O)C(C(N)=O)=C(O)[C@@]3(O)C(=O)C1=C2O,"parasite growth, % of DMSO control",[1],83%
same,"parasite growth remaining, % of DMSO control (lower = more inhibition)",[2],90.5%
same,"parasite growth, % of control (lower = inhibition)",[6],106%
same,"growth, % of control",[3],98.7%
same,"cell viability, % of control (lower = more cytotoxic)",[4],142%
NS(=O)(=O)c1cccc2c1C(=O)c1cccc(O)c1C2=O,"parasite growth, % of DMSO control",[1],4.48%
same,"parasite growth remaining, % of DMSO control (lower = more inhibition)",[2],6.12%
same,"parasite growth, % of control (lower = inhibition)",[6],4.4%
same,"growth, % of control",[3],2.61%
same,"cell viability, % of control (lower = more cytotoxic)",[4],5.1%
Clc1cc(Cl)cc(CNc2ncncc2-c2ccc3c(c2)OCO3)c1,"parasite growth, % of DMSO control",[1],18.8%
same,"parasite growth remaining, % of DMSO control (lower = more inhibition)",[2],47.6%
same,"parasite growth, % of control (lower = inhibition)",[6],28.4%
same,"growth, % of control",[3],10.2%
same,"cell viability, % of control (lower = more cytotoxic)",[4],44.1%
same,Potency,[5],inactive
N[C@@]1(C(=O)O)CS(=O)(=O)[C@H]2[C@H](C(=O)O)[C@H]21,"parasite growth, % of DMSO control",[1],57.1%
same,"parasite growth remaining, % of DMSO control (lower = more inhibition)",[2],88.4%
same,"parasite growth, % of control (lower = inhibition)",[6],112%
same,"growth, % of control",[3],59.7%
same,"cell viability, % of control (lower = more cytotoxic)",[4],78.4%
same,Potency,[5],inactive
COc1cc(Nc2ncc(F)c(Nc3ccc4c(n3)NC(=O)C(C)(C)O4)n2)cc(OC)c1OC,remaining parasite growth % (stronger effect = lower value),[7],83%
same,"activity, percent of control",[8],89.1%
same,"remaining proliferation (% of control), lower = more inhibition",[9],58.2%
same,"parasite growth, % of DMSO control",[1],5.27%
same,"parasite growth remaining, % of DMSO control (lower = more inhibition)",[2],7%
same,"growth, % of control",[3],2.09%
same,"cell viability, % of control (lower = more cytotoxic)",[4],53.6%
same,Potency,[5],inactive
O=C1Nc2ccc(Cl)cc2C(C#CC2CC2)(C(F)(F)F)O1 (stereo unspecified),"parasite growth, % of DMSO control",[1],40.8%
same,"parasite growth remaining, % of DMSO control (lower = more inhibition)",[2],76%
same,"parasite growth, % of control (lower = inhibition)",[6],57.2%
same,"growth, % of control",[3],63%
same,"cell viability, % of control (lower = more cytotoxic)",[4],75.6%
same,Potency,[5],inactive
O=C(O)CCC1CCC(c2cc(F)ccc2F)(S(=O)(=O)c2ccc(Cl)cc2)CC1 (stereo unspecified),remaining parasite growth % (stronger effect = lower value),[7],23.3%
same,"activity, percent of control",[8],74.5%
same,"remaining proliferation (% of control), lower = more inhibition",[9],56.3%
same,"parasite growth, % of DMSO control",[1],66.9%
same,"parasite growth remaining, % of DMSO control (lower = more inhibition)",[2],93.8%
same,"parasite growth, % of control (lower = inhibition)",[6],51.1%
same,"growth, % of control",[3],82.6%
same,"cell viability, % of control (lower = more cytotoxic)",[4],8.09%
same,Potency,[5],inactive
COc1ccc(-c2coc3cc(O)cc(O)c3c2=O)cc1,"parasite growth, % of DMSO control",[1],36.9%
same,"parasite growth remaining, % of DMSO control (lower = more inhibition)",[2],99.4%
same,"growth, % of control",[3],15.1%
same,"cell viability, % of control (lower = more cytotoxic)",[4],308%
CC(C)NCC(O)COc1cccc2[nH]ccc12 (stereo unspecified),Potency,[5],inactive
CCN(CC)CCNC(=O)c1ccc(N)cc1,Potency,[5],inactive
CC(=O)c1ccc(S(=O)(=O)NC(=O)NC2CCCCC2)cc1,Potency,[5],inactive
OC[C@@H](O)[C@H](O)[C@H](O)[C@@H](O)CO,Potency,[5],inactive
CC/C(=C(\c1ccccc1)c1ccc(OCCN(C)C)cc1)c1ccccc1,Potency,[5],inactive
O=C(O)c1cc(-c2ccccc2)nc2ccccc12,Potency,[5],inactive
CC[C@]1(O)C[C@@H]2CN(CCc3c([nH]c4ccccc34)[C@@](C(=O)OC)(c3cc4c(cc3OC)N(C)[C@H]3[C@@](O)(C(=O)OC)[C@H](OC(C)=O)[C@]5(CC)C=CCN6CC[C@]43[C@@H]65)C2)C1,Potency,[5],inactive
O=C(O)CCc1nc(-c2ccccc2)c(-c2ccccc2)o1,Potency,[5],inactive
CC1=C(/C=C/C(C)=C/C=C/C(C)=C/C(=O)Nc2ccc(O)cc2)C(C)(C)CCC1,remaining parasite growth % (stronger effect = lower value),[7],14.1%
same,"activity, percent of control",[8],22.9%
same,"remaining proliferation (% of control), lower = more inhibition",[9],-0.513%
same,Potency,[5],inactive
CCCCC1C(=O)N(c2ccccc2)N(c2ccccc2)C1=O,Potency,[5],inactive
CCN(CC)C(=O)c1ccc(O)c(OC)c1,Potency,[5],inactive
C[N+](C)(C)CCCCCC[N+](C)(C)C,Potency,[5],inactive
CC(=O)N[C@@H](CS)C(=O)O,Potency,[5],inactive
NC(N)=Nc1nc(CSCC/C(N)=N/S(N)(=O)=O)cs1,Potency,[5],inactive
O=C1NC(=O)C(c2ccccc2)(c2ccccc2)N1,Potency,[5],inactive
CC(=O)CCCCn1c(=O)c2c(ncn2C)n(C)c1=O,Potency,[5],inactive
O=C(O)Cc1cccc2ccccc12,Potency,[5],inactive
NC(=S)c1ccc[n+]([C@@H]2O[C@@H](COP(=O)([O-])OP(=O)(O)OC[C@H]3O[C@@H](n4cnc5c(N)ncnc54)[C@H](OP(=O)(O)O)C3O)C(O)C2O)c1 (stereo partly specified),Potency,[5],inactive
CCN1CCC[C@H]1CNC(=O)c1cc(S(N)(=O)=O)ccc1OC,Potency,[5],inactive
COc1ccccc1N1CCN(CCCNc2cc(=O)n(C)c(=O)n2C)CC1,Potency,[5],inactive
CC=CCC(C)C(O)C1C(=O)NC(CC)C(=O)N(C)CC(=O)N(C)C(CC(C)C)C(=O)NC(C(C)C)C(=O)N(C)C(CC(C)C)C(=O)NC(C)C(=O)NC(C)C(=O)N(C)C(CC(C)C)C(=O)N(C)C(CC(C)C)C(=O)N(C)C(C(C)C)C(=O)N1C (stereo unspecified),"parasite growth, % of DMSO control",[1],5.34%
same,"parasite growth remaining, % of DMSO control (lower = more inhibition)",[2],6.98%
same,"parasite growth, % of control (lower = inhibition)",[6],13.2%
same,"growth, % of control",[3],4.04%
same,"cell viability, % of control (lower = more cytotoxic)",[4],8.39%
COC(=O)[C@@H]1[C@H]2C[C@H]3c4[nH]c5ccccc5c4CCN3C[C@@H]2CC[C@@H]1O,Potency,[5],inactive
O=C(O)CCC(C(=O)O)N1C(=O)c2ccccc2C1=O (stereo unspecified),Potency,[5],inactive
Clc1ccc(Cn2c(CN3CCCC3)nc3ccccc32)cc1,Potency,[5],inactive
CC(C)(C)c1ccc(C(O)CCCN2CCC(C(O)(c3ccccc3)c3ccccc3)CC2)cc1 (stereo unspecified),Potency,[5],inactive
O=C(NCCN1CCOCC1)c1ccc(Cl)cc1,Potency,[5],inactive
CC(=O)O[C@]1(C(C)=O)CC[C@H]2[C@@H]3C=C(Cl)C4=CC(=O)[C@@H]5C[C@@H]5[C@]4(C)[C@H]3CC[C@@]21C,Potency,[5],inactive
c1ccc2c(Cc3c[nH]c4ccccc34)c[nH]c2c1,"parasite growth, % of DMSO control",[1],22.8%
same,"parasite growth remaining, % of DMSO control (lower = more inhibition)",[2],60.6%
same,"parasite growth, % of control (lower = inhibition)",[6],22.5%
same,"growth, % of control",[3],23.8%
same,"cell viability, % of control (lower = more cytotoxic)",[4],29.3%
NCCS,Potency,[5],inactive
Nc1ncnc2c1ncn2[C@@H]1O[C@H](COP(=O)(O)OP(=O)(O)OP(=O)(O)OP(=O)(O)OC[C@@H]2O[C@H](n3cnc4c(N)ncnc43)[C@@H](O)C2O)C(O)[C@H]1O (stereo partly specified),Potency,[5],inactive
CCN(CC)CCOC(=O)c1ccc(N)cc1,Potency,[5],inactive
Cc1cccc(C)c1OCC(C)N (stereo unspecified),Potency,[5],inactive
O=C(O)C=Cc1ccc(O)c(O)c1,"parasite growth, % of DMSO control",[1],53.1%
same,"parasite growth remaining, % of DMSO control (lower = more inhibition)",[2],82.5%
same,"growth, % of control",[3],64.3%
same,"cell viability, % of control (lower = more cytotoxic)",[4],21.3%
CCCNC(=O)NS(=O)(=O)c1ccc(Cl)cc1,Potency,[5],inactive
Nc1nc(Cl)nc2c1ncn2[C@@H]1O[C@H](COP(=O)(O)OP(=O)(O)OP(=O)(O)O)C(O)[C@H]1O (stereo partly specified),Potency,[5],inactive
C[C@@H](O)[C@H]1C(=O)N2C(C(=O)O)=C(S[C@@H]3CN[C@H](C(=O)N(C)C)C3)[C@H](C)[C@H]12,"parasite growth, % of DMSO control",[1],109% [at 9.64 µM]
same,"parasite growth remaining, % of DMSO control (lower = more inhibition)",[2],102% [at 9.64 µM]
same,"growth, % of control",[3],61.4% [at 9.64 µM]
same,Potency,[5],inactive
CN(C)CCC(c1ccccc1)c1ccccn1 (stereo unspecified),Potency,[5],inactive
O=C1NCC2(CCN(CCc3ccccc3)CC2)O1,Potency,[5],inactive

# Reference: PubChem BioAssay (NCATS)
